Screening data (PubChem BioAssay)
MITF inh: MITF inhibitors, primary screen, biochemical, AlphaScreen, human; AlphaScreen MITF homodimerization, bead proximity signal; 650,000 tested, 0.91% active; inhibition, % at 2.6 µM; in the data active = inhibition above about 50%;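 also: 0% = vehicle wells with protein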
GPR151 ag: activators of human GPR151, primary screen, cell-based, PathHunter beta-arrestin, luminescence; G-protein coupled receptor 151 (Homo sapiens), Q8TDV0; 650,000 tested, 1% active; activation, % at 11.2 µM; PathHunter beta-arrestin GPR151 cells; in the data active = activation above about 4.9%;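 also: 0% = median of compound wells and 100% = cells with positive control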
FBW7 act: FBW7 E3 ligase activators, primary screen, biochemical, AlphaScreen, human. AID 1259310, 2017. AlphaScreen FBW7–phospho-cyclin E peptide binding, activator screen. normalized activity (activation), % at 26.1 µM. 650,000 tested, 0.13% active. F-box/WD repeat-containing protein 7 (Homo sapiens), Q969H0; in the data active = normalized activity above about 1.9%;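 also: purified mutant Fbw7 with reduced substrate affinity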
Target sequence (Q969H0 whole entry, looked up): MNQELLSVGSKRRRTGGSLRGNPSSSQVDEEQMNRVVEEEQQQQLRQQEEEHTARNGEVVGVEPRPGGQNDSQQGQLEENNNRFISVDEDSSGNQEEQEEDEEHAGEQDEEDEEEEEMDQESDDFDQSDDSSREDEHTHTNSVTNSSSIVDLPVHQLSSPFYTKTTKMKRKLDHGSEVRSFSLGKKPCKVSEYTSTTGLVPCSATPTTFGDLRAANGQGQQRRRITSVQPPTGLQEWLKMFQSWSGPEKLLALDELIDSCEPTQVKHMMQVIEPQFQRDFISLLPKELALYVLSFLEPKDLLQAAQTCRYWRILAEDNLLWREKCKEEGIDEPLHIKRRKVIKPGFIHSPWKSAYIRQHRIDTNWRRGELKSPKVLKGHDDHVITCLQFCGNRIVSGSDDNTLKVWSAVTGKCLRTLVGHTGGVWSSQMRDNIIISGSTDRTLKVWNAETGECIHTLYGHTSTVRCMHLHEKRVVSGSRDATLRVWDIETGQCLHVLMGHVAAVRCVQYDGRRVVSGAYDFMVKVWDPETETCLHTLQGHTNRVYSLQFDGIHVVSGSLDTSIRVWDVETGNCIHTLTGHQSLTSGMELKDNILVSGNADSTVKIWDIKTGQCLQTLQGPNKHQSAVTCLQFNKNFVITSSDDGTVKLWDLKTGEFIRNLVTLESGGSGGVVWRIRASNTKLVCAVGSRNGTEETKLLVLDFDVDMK
TEAD-YAP block: TEAD-YAP interaction inhibition, primary screen, TEAD-YAP interaction inhibitor project, luminescence, HEK-TIYL cells. TEAD-Gal4/YAP UAS-luciferase luminescence. inhibition, % at 9.12 µM. 640,000 tested, 1.4% active; in the data active = inhibition above about 32%;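 also: 0% = median of test compound wells and 100% = reference inhibitor wells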
GPR151 confirm: GPR151 activators, triplicate retest, confirmation, cell-based, PathHunter beta-arrestin, luminescence | 6,700 tested, under 10 active | activation, % at 11.2 µM | GPR151 PathHunter beta-arrestin cells, 90 min; % of EA-reagent control over plate median | shares compounds with GPR151 ag;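 active = mean percent activation across replicates above the confirmation screen cutoff of 4.91%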
GPR119 ag: GPR119 activators in beta-arrestin cells, counter-screen for GPR151 activator project, cell-based, PathHunter beta-arrestin, luminescence, triplicate | shares compounds with GPR151 ag | 90 min; 0 = compound-well median, 100 = enzyme-acceptor control | activation, % at 11.2 µM | 6,700 tested, 0.3% active;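 active = mean percent activation in the counterscreen above 29.09%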;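 also: counterscreen on off-target GPR119 to flag nonselective hits from the GPR151 activator screen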
Numbers without * were called inactive; / = no result given. Compounds with a hit are over-represented: about 3.5% of the library has one in this group of screens.

SMILES	MITF inh	GPR151 ag	FBW7 act	TEAD-YAP block	GPR151 confirm	GPR119 ag
CC(=O)Nc1ccc(Sc2nc3ccccc3s2)c(Cl)c1	-8	-1	0	-2	/	/
CC(C)C(=O)NCc1nc(NCc2cccc(C(F)(F)F)c2)c2ccccc2n1	14	-1	0	2	/	/
O=C(NCc1ccc(F)cc1)C(=O)Nc1cccc(Cl)c1	-3	5.1*	0	-6	3	0
C#CCn1c(=NC(=O)C2CC2)sc2cc(S(C)(=O)=O)ccc21	-13	6.5*	1	3	-1	1
CN(C)S(=O)(=O)c1ccc(C(=O)OCCCC(=O)c2ccc(F)cc2)cc1	10	11*	0	-5	1	15
CC(C)(Oc1ccc(Cl)cc1)C(=O)N(c1ccccc1)C1C=CS(=O)(=O)C1 (stereo unspecified)	10	2	0	7	/	/
CCCCOc1ccc(OCCCC)c2c1NC1(N2)C(=O)Nc2ccc([N+](=O)[O-])cc21	5	5.1*	0	-9	1	2
CCCN1C(=O)/C(=C/c2ccco2)SC1=S	22	-1	0	-7	/	/
NC(=O)Cn1ccn(-c2cccc(Cl)c2)c(=O)c1=O	2	8.1*	0	1	0	-8
CSc1ccccc1NC(=O)CNC(=O)c1c[nH]c2ccccc12	6	0	0	1	/	/
COc1cccc(CNC(=O)CN(C)c2nnc(N3CCCC3=O)s2)c1OC	0	5.3*	0	-2	-1	-5
O=C(N/N=C/c1ccncc1)c1cc(-c2ccc(Br)cc2)n[nH]1	7	5.8*	0	-10	0	-2
O=C(Nc1nc2ccccc2[nH]1)c1ccc(Br)cc1	21	8.0*	0	25	-4	-18
CCC(=O)Nc1nc2c(Cl)ccc(Cl)c2s1	-8	3	0	-5	/	/
N#C/C(=C\c1ccc[nH]1)C(=O)N1CCc2ccccc2C1	0	5.3*	0	-28	1	9
COc1ccc(CCNc2nc(Nc3ccc(N4CCOCC4)cc3)nc3c2ncn3-c2ccccc2)cc1	12	6.5*	0	12	0	10
CCOC(=O)c1c(NC(=O)CSc2nnc(CNC(=O)c3ccc(OC)cc3)n2-c2ccc([N+](=O)[O-])cc2)sc2c1CCCCC2	7	5.9*	0	1	1	-8
COc1ccccc1Nc1c(-c2ccc(C)c(C)c2)c(=O)c1=O	16	0	1	-10	/	/
COc1ccc(CN2CCc3ccccc3C2)c(OC)c1	49	-2	0	14	/	/
Cn1nnnc1Sc1ccc(C(N)=O)cc1[N+](=O)[O-]	5	2	0	-4	/	/
O=C1C(c2ccc(F)cc2)N(C2CCCCC2)C(=O)CN1C1CCCCCC1 (stereo unspecified)	6	8.6*	1	11	3	9
CC(C)[C@@H](CO)Nc1ccc2ncc(-c3cccc(N)c3)n2n1	-11	0	-1	17	/	/
Nc1ccc(NC(=O)c2ccc(C(=O)Nc3ccc(N)cc3N)cc2)c(N)c1	14	0	0	2	/	/
COc1ccc(Cl)cc1/C=C/c1[nH]c(=O)[nH]c(=O)c1[N+](=O)[O-]	-19	7.3*	0	5	2	24
CC(Oc1ccc2c3c(c(=O)oc2c1)CCCC3)C(=O)O (stereo unspecified)	-1	0	0	7	/	/
SMILES	MITF inh	GPR151 ag	FBW7 act	TEAD-YAP block	GPR151 confirm	GPR119 ag
COc1cccc(CN(CCN(C)C)C(=O)[C@@H](Cc2ccc(-c3cn[nH]c3)cc2)NC(=O)C(C)O)c1 (stereo partly specified)	3	5.1*	0	-3	0	-6
Cc1ccc(C(=O)O)cc1N1C(=O)c2ccc(Oc3ccc([N+](=O)[O-])cc3)cc2C1=O	-11	6.8*	0	0	0	2
CCCCC(=O)c1ccc(-c2ccccc2)cc1	-9	0	0	1	/	/
COc1ccc([N+](=O)[O-])cc1NC(=O)c1ccc(C)o1	13	9.7*	0	-2	0	-6
Cc1nc(NC(C)c2ccccc2)cc(-c2ccccc2F)n1 (stereo unspecified)	12	5.8*	0	2	-2	-10
CC(C)(C)CN1CCN(Cc2ccc3cccc(F)c3n2)CC1CCO (stereo unspecified)	0	7.2*	0	-5	1	3
COC(=O)[C@@H]1CCCN1Cc1ccc2c(c1)CN(Cc1c[nH]c3ccccc13)CCO2	9	6.9*	0	-4	0	1
N/C(CC(=O)Nc1cccc(C(F)(F)F)c1)=N\O	7	1	0	0	/	/
COc1ccc(C(=O)c2c(C)nc3sccn23)cc1	0	1	0	-6	/	/
N#C/C(=C\Nc1cccc([N+](=O)[O-])c1)c1nc(-c2ccccc2)cs1	-1	0	0	2	/	/
CC(=O)c1cc2c(cc1NC(=O)c1cccc(Br)c1)OCCO2	18	5.6*	0	13	0	-2
CCOc1cc(C=O)cc(Br)c1OC(C)C	7	0	0	11	/	/
Cc1c(Cl)cccc1NC(=O)CC(C)S(=O)(=O)c1ccc2c(c1)SCC(=O)N2 (stereo unspecified)	3	0	0	6	/	/
CN1C(=O)N(C)C(c2ccccc2Cl)C2=C1CC(C)(C)CC2=O (stereo unspecified)	1	1	0	-1	/	/
COCCCNC(=S)N1CCCC(c2nc3ccc(C)cc3[nH]2)C1 (stereo unspecified)	-10	5.2*	0	-22	0	-2
NC(=O)C1(N2CCCCC2)CCN(C(=S)Nc2ccc(F)c(Cl)c2)CC1	13	5.1*	0	-1	0	6
Cc1cc(C(=O)NCc2ccc(F)cc2)on1	0	0	1	5	/	/
N#Cc1ccc(/C=C(\C(=O)C(=O)O)c2ccc3ccccc3n2)cc1	22	-4	1	-30	/	/
NC(=O)CSc1nc2nccnc2c(=O)n1Cc1ccccc1	0	0	0	1	/	/
CCC(CC)C(=O)Nc1nnc(SCC(=O)Nc2nnc(C)s2)s1	4	4.9*	0	1	-1	6
